Results filed as inconclusive are left out. The source made the active and inactive calls. Calls come from the whole dose curve.
Test: Validation screen for inhibitors of Lassa infection (AID 463096)
Conditions: Lassa virus infection, cell-based; series mostly up to 46.1 µM; activity change, negative = inhibition: at the top concentration
% is set by controls: 0 for no effect and ±100 for the full control effect.

| Structure (SMILES) | activity change, negative = inhibition | Potency |
| --- | --- | --- |
| CCn1ccnc1CC1COc2ccccc2O1 (stereo not given) | 11.7% (inactive) | – |
| Cc1ccc(/C(=C\CN2CCCC2)c2ccccn2)cc1 | -46% (inactive) | – |
| O=C(c1ccc(F)cc1)C1CCN(CCn2c(=O)[nH]c3ccccc3c2=O)CC1 | -6.91% (inactive) | – |
| CCOC(=O)C1=C[C@]2(CC)CCCN3CCc4c(n1c1ccccc41)[C@@H]32 | -28.6% (inactive) | – |
| CN(C)CCN(Cc1cccs1)c1ccccn1 | 56.6% (inactive) | – |
| COC(=O)[C@@H](N)Cc1ccc(O)c(O)c1 | 8.42% (inactive) | – |
| COc1ccc(CN(CCN(C)C)c2ccccn2)cc1 | 11.1% (inactive) | – |
| CN(C)C(=O)Oc1cccc([N+](C)(C)C)c1 | 9.45% (inactive) | – |
| N[C@@H](Cc1c[nH]c2ccc(O)cc12)C(=O)O | 12% (inactive) | – |
| CNC[C@H](O)c1ccc(O)c(O)c1 | -10.8% (inactive) | – |
| CN(C)CCOC(c1ccccc1)c1ccccc1 | -37.8% (inactive) | – |
| O=C1CC2(CCCC2)CC(=O)N1CCCCN1CCN(c2ncccn2)CC1 | 5.16% (inactive) | – |
| Nc1c2c(nc3ccccc13)CCCC2O (stereo not given) | -11.4% (inactive) | – |
| CCN(CC)CC(=O)Nc1c(C)cccc1C | 2.99% (inactive) | – |
| CCCCC1C(=O)N(c2ccccc2)N(c2ccccc2)C1=O | -17.9% (inactive) | – |
| COc1ccc(CCN(C)CCCC(C#N)(c2cc(OC)c(OC)c(OC)c2)C(C)C)cc1OC (stereo not given) | -4.33% (inactive) | – |
| COc1nc(C)nc(Cl)c1NC1=NCCN1 | 7.52% (inactive) | – |
| COc1cc(C(=O)OCCCN2CCCN(CCCOC(=O)c3cc(OC)c(OC)c(OC)c3)CC2)cc(OC)c1OC | -40.5% (inactive) | – |

| Structure (SMILES) | activity change, negative = inhibition | Potency |
| --- | --- | --- |
| CCCn1cnc2c1c(=O)n(CCCCC(C)=O)c(=O)n2C | -12.2% (inactive) | – |
| O=C(O)CP(=O)(O)O | 22% (inactive) | – |
| CCCCCN(CCCCC)C(=O)C(CCC(=O)O)NC(=O)c1ccc(Cl)c(Cl)c1 (stereo not given) | -19% (inactive) | – |
| O=C(O)CN(CCOCCOCCN(CC(=O)O)CC(=O)O)CC(=O)O | 4.67% (inactive) | – |
| CC(C)COCC(CN(Cc1ccccc1)c1ccccc1)N1CCCC1 (stereo not given) | 10.2% (inactive) | – |
| C#CCN(C)Cc1ccccc1 | 4.53% (inactive) | – |
| Cc1ccc(N(CC2=NCCN2)c2cccc(O)c2)cc1 | -20.3% (inactive) | – |
| OCCN1CCN(CCCN2c3ccccc3C=Cc3ccccc32)CC1 | – | inactive |
| CN(C)CCC(c1ccccc1)c1ccccn1 (stereo not given) | -7.51% (inactive) | – |
| COC(=O)C1=C(C)NC(C)=C(C(=O)OC)C1c1ccccc1[N+](=O)[O-] | -13.6% (inactive) | – |
| CCc1cccc2c3c([nH]c12)C(CC)(CC(=O)O)OCC3 (stereo not given) | 20.7% (inactive) | – |
| CN1CCC(=C2c3ccccc3CC(=O)c3sccc32)CC1 | -29% (inactive) | – |
| C[C@]12CC[C@@H]3c4ccc(O)cc4CC[C@H]3[C@@H]1CCC2=O | -24% (inactive) | – |
| Cc1cc(C(C)(C)C)c(O)c(C)c1CC1=NCCN1 | -18.3% (inactive) | – |
| COc1cc2c(cc1OC)-c1cc(=Nc3c(C)cc(C)cc3C)n(C)c(=O)n1CC2 | -23.6% (inactive) | – |
| CCCCNc1c(C(=O)OCC)c(C)nc2c1cnn2CC | -16.3% (inactive) | – |
| CCN(CC)CCOCCOC(=O)C1(c2ccccc2)CCCC1 | -27% (inactive) | – |
